Drawing on PubChem BioAssay (EPA / NIEHS), this text covers AC50 and outcome for 18 molecules.

By AC50 is commonly meant the concentration at which the activity in the assay is half-maximal.

Read-out in assay [1]: Human Leukocyte Antigen - DR isotype (HLADR), HLA-DRA (gene 3122)
In words: BSK_CASM3C_HLADR: BioMAP Diversity Plus: CASM3C Assay for Human Leukocyte Antigen - DR isotype (HLADR) Biomarker Activity (AID 2283043).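 Also: cell-surface HLA-DR protein level quantified by ELISA.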 The note with it: primary human coronary artery smooth muscle cells; actives raise or lower the signal.

Read-out in assay [2]: Macrophage colony-stimulating factor (MCSF), CSF1 (gene 1435)
In words: BSK_CASM3C_MCSF: BioMAP Diversity Plus: CASM3C Assay for Macrophage colony-stimulating factor (MCSF) Biomarker Activity (AID 2283044).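 Also: M-CSF protein amount quantified by ELISA after 24 h exposure.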 The note with it: primary human coronary artery smooth muscle cells; actives raise or lower the signal.

Read-out in assay [3]: Low-density lipoprotein receptor (LDLR), LDLR (gene 3949)
Put plainly: BSK_CASM3C_LDLR: BioMAP Diversity Plus: CASM3C Assay for Low-density lipoprotein receptor (LDLR) Biomarker Activity (AID 2283045).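 Also: LDLR protein level on the cell surface quantified by ELISA.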 The note with it: primary human coronary artery smooth muscle cells; actives raise or lower the signal.

Read-out in assay [4]: Monocyte Chemoattractant Protein-1 (MCP1), CCL2 (gene 6347)
Put plainly: BSK_CASM3C_MCP1: BioMAP Diversity Plus: CASM3C Assay for Monocyte Chemoattractant Protein-1 (MCP1) Biomarker Activity (AID 2283046).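 Also: MCP-1 level quantified by ELISA 24 h after dosing.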 As to conditions: primary human coronary artery smooth muscle cells; actives raise or lower the signal.

Assay [5] is described as follows: BSK_CASM3C_Proliferation: Cell Proliferation Assessment in the BioMAP Diversity Plus: CASM3C Assay (AID 2283047).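 Also: sulforhodamine B total protein stain as relative cell number at 560 nm; sub-confluent cells exposed 48 h before staining; fitted both ways against DMSO so gain or loss of cell number.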 The note with it: primary human coronary artery smooth muscle cells.
Read-out in assay [6]: Monokine induced gamma interferon (MIG), CXCL9 (gene 4283)
Put plainly: BSK_CASM3C_MIG: BioMAP Diversity Plus: CASM3C Assay for Monokine induced gamma interferon (MIG) Biomarker Activity (AID 2283048).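 Also: MIG protein level measured by ELISA.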 The note with it: primary human coronary artery smooth muscle cells; actives raise or lower the signal.

Read-out in assay [7]: serum amyloid A (SAA), SAA1 (gene 6288)
Put plainly: BSK_CASM3C_SAA: BioMAP Diversity Plus: CASM3C Assay for serum amyloid A (SAA) Biomarker Activity (AID 2283049).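 Also: SAA protein level quantified by ELISA.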 As to conditions: primary human coronary artery smooth muscle cells; actives raise or lower the signal.

Assay [8] is described as follows: BSK_CASM3C_SRB: Viability Assessment in the BioMAP Diversity Plus: CASM3C Assay (AID 2283050).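 Also: total protein by SRB staining as cytotoxicity measure in parallel cultures; cells exposed to compound for 24 h.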 The note with it: primary human coronary artery smooth muscle cells.
Read-out in assay [9]: Thrombomodulin, THBD (gene 7056)
In words: BSK_CASM3C_Thrombomodulin: BioMAP Diversity Plus: CASM3C Assay for Thrombomodulin Biomarker Activity (AID 2283051).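 Also: thrombomodulin protein level measured by ELISA 24 h after dosing.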 The note with it: primary human coronary artery smooth muscle cells; actives raise or lower the signal.

Read-out in assay [10]: Tissue Factor, F3 (gene 2152)
In words: BSK_CASM3C_TissueFactor: BioMAP Diversity Plus: CASM3C Assay for Tissue Factor Biomarker Activity (AID 2283052).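 Also: cell surface tissue factor protein level read by ELISA.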 The note with it: primary human coronary artery smooth muscle cells; actives raise or lower the signal.

Each structure is given as a SMILES string. Values joined by “and” are separate entries in the source; they are usually repeats but may differ in a detail not shown here. Equal values may be shown once. Some compounds were tested as several samples or in several runs, with calls that do not always agree. Active and inactive are the calls of the source. The calls were made as follows: active = hit-call score of the fitted dose curve at least 0.9, where 1 is the maximum; inactive = score below 0.9.

Turning to `CO[Si](OC)(OC)c1ccccc1`, in assay [1], the AC50 is 3.86 µM (active). Also, the result in assay [1], in [2], in assay [3], in assay [4], in [5] and in [6] was inactive. Moreover, the outcome in assay [7], in assay [8], in [9] and in assay [10] was inactive.

Take `C=CC(=O)OCC(Br)CBr` (centres undefined): the AC50 in assay [1] was 11.1 µM (active); in assay [2] it was 20 µM (active); in [3] it was 36 µM (active); in assay [4] it was 27.1 µM (active); in assay [5], 28.5 µM (active); in [6] it was 28 µM (active). The AC50 in [8] was 28.4 µM (active); in assay [9] it was 32.8 µM (active); in assay [10] it was 29.1 µM (active). In [7], the outcome was inactive.

For `c1ccc(-c2ccccn2)nc1`, the outcome in assay [1], in [2], in [3], in assay [4], in assay [5] and in assay [6] was inactive. Further, the outcome in assay [7], in assay [8], in assay [9] and in assay [10] was inactive.

In the case of `Nc1ccc(N)c(Cl)c1`, the result in assay [1], in [3], in assay [4], in [6], in [7] and in [8] was inactive. In addition, in [10], the outcome was inactive. The AC50 in [2] is 8.11 µM (active) and 1.83 µM (active); in assay [5], 28.7 µM (active); in assay [6] it was 6.03 µM (active); in [8] it was 16.1 µM (active); in assay [9], 2.9 µM (active) and 3.08 µM (active); in assay [10], 1.13 µM (active).

`C#CC1(O)CC[C@H]2[C@@H]3CCC4=CCCC[C@@H]4[C@H]3CC[C@@]21C` (some centres undefined): the AC50 in [1] is 34.8 µM (active); in assay [2] it was 20 µM (active); in assay [4], 32.1 µM (active); in assay [5], 8.11 µM (active); in [6], 20 µM (active); in [7], 20 µM (active). Moreover, the values for the AC50 in [8], in assay [9] and in assay [10] were 31 µM (active), 20 µM (active) and 20 µM (active), respectively. Also, the outcome in [3] was inactive.

For the molecule `CCCCCCCCc1ccc(Nc2ccc(CCCCCCCC)cc2)cc1`, the outcome in assay [1], in assay [2], in [3], in [4], in assay [6] and in [7] was inactive. Moreover, the result in assay [8], in assay [9] and in assay [10] was inactive. Further, the AC50 in assay [5] is 14.9 µM (active).

Take `C=CCOc1c(Br)cc(Br)cc1Br`: the AC50 in [1] is 26.8 µM (active); in assay [2], 28.3 µM (active); in [3] it was 20 µM (active); in [4] it was 32.3 µM (active); in assay [5], 29.5 µM (active); in assay [7], 20 µM (active). For the same molecule, the AC50 in assay [8] is 30.4 µM (active); in assay [10], 16.9 µM (active). Also, the result in [6] and in assay [9] was inactive.

Turning to `CCCCNc1ccc(NCCCC)c2c1C(=O)c1ccccc1C2=O`, the result in [1], in assay [2], in assay [3], in assay [4], in assay [5] and in assay [6] was inactive. Besides, the outcome in assay [7], in assay [8], in [9] and in [10] was inactive.

For the molecule `CC(C)(c1cc(Br)c(OCCO)c(Br)c1)c1cc(Br)c(OCCO)c(Br)c1`, the outcome in [1], in [3], in [4], in assay [5], in [6] and in assay [7] was inactive. The outcome in [8], in assay [9] and in [10] was inactive. Further, the half-maximal activity concentration (AC50) in [2] was 4.39 µM (active).

As for `O=C(Cl)c1cc(C(=O)Cl)cc(C(=O)Cl)c1`, the AC50 in [1] was 15.5 µM (active); in assay [2], 14.5 µM (active); in assay [3], 12.3 µM (active); in [4] it was 32 µM (active); in [5], 7.85 µM (active); in assay [6] it was 29.2 µM (active). The AC50 in assay [7] was 20 µM (active); in [8], 15 µM (active); in assay [9], 36.3 µM (active); in assay [10] it was 20 µM (active).

As to `CN1C(=O)N(C)C(O)C1O` (centres undefined), the result in assay [1], in [2], in assay [3], in assay [4], in assay [5] and in [6] was inactive. Besides, the outcome in [7], in assay [8], in assay [9] and in [10] was inactive.

For `C/C=C\C/C=C/CCCCCCCCOC(C)=O`, the AC50 was 20 µM (active) in assay [1]; 20 µM (active) in [2]; 26.4 µM (active) in assay [5]; 28.5 µM (active) in assay [6]; 32.3 µM (active) in [7]; 36.9 µM (active) in [8]. The AC50 in [10] is 6.46 µM (active). Also, the result in assay [3], in assay [4] and in assay [9] was inactive.

Consider `CCOc1nc(F)cc2nc(S(=O)(=O)Nc3c(Cl)cccc3C(=O)OC)nn12`, for which the outcome in [1], in [2], in assay [3], in assay [4], in assay [5] and in [6] was inactive. Besides, the result in assay [7], in assay [8], in assay [9] and in assay [10] was inactive.

As to `CCCCC/C=C\C/C=C\CCCCCCCC(=O)OC`, the AC50 in assay [1] is 20 µM (active); in assay [2], 20 µM (active); in assay [3], 28.7 µM (active); in assay [4] it was 33.7 µM (active); in assay [5] it was 14.4 µM (active); in assay [6], 31.1 µM (active). For the same molecule, the AC50 in assay [8] is 31.7 µM (active); in [10] it was 11.4 µM (active). Also, the result in assay [7] and in assay [9] was inactive.

For the molecule `O=c1c2ccccc2oc2ccccc12`, the result in assay [1], in assay [2], in assay [3], in [4], in assay [5] and in assay [6] was inactive. For the same molecule, the result in assay [7], in assay [8] and in assay [9] was inactive. Moreover, the AC50 in assay [10] was 2.7 µM (active).

For `O=C1CCCN1CCO`, the result in assay [1], in [2], in [3], in assay [4], in assay [5] and in assay [6] was inactive. Besides, the result in assay [7], in assay [8], in assay [9] and in assay [10] was inactive.

As for `c1ccc2c(c1)ccc1ncccc12`, the outcome in assay [1], in assay [2], in assay [3], in assay [4], in assay [5] and in [6] was inactive. Moreover, the outcome in assay [7], in [8], in [9] and in assay [10] was inactive.

Consider `N#[N+]c1ccc2c(S(=O)(=O)[O-])cccc2c1O`, for which the outcome in assay [1], in [2], in assay [3], in [4], in assay [5] and in [6] was inactive. In addition, the result in [7], in [8], in assay [9] and in assay [10] was inactive.
